We go through 36 molecules from PubChem BioAssay (EPA / NIEHS).

Where “and” joins values, the source holds several entries; their conditions need not be identical. Identical values can stand only once. Records with an inconclusive call do not appear. Where a structure was tested more than once in an assay, its records may differ in their call. Calls of active or inactive are those of the source. The calls were made as follows: active = hit-call score of the fitted dose curve at least 0.9, where 1 is the maximum; inconclusive = response in the unintended direction; inactive = score below 0.9.

The test deals with Retinoic acid receptor RXR-alpha (Homo sapiens) (UniProt P19793). Briefly: OT_NURR1_NURR1RXRa_1440: Odyssey Thera (OT) 24-hour HEK293T Protein Complementation Assay for Nurr1/retinoid X receptor (RXR) (AID 2283386). The method, then: OT_NURR1_NURR1RXRa_1440 is a cell-based assay that uses HEK293T, a human kidney cell line, with measurements taken at 24 hours after chemical dosing in a 384-well plate.OT_NURR1_NURR1RXRa_1440 is one of one assay component(s) measured or calculated from the OT_NURR1_NURR1RXRa_1440 assay. It is designed to make measurements of protein fragment complementation, a form of binding reporter, as detected with fluorescence intensity signals by Protein-fragment Complementation technology.Data from the assay component OT_NURR1_NURR1RXRa_1440 was analyzed into 1 assay endpoint. This assay endpoint, OT_NURR1_NURR1RXRa_1440, was analyzed in the positive analysis fitting direction relative to DMSO as the negative control and baseline of activity. Using a type of binding reporter, measures of receptor for gain-of-signal activity can be used to understand the binding at the pathway-level as they relate to the gene RXRA. Furthermore, this assay endpoint can be referred to as a primary readout, because the performed assay has only produced 1 assay endpoint. To generalize the intended target to other relatable targets, this assay endpoint is annotated to the nuclear receptor intended target family, where the subfamily is non-steroidal.
Chain of Retinoic acid receptor RXR-alpha (Homo sapiens) (P19793 whole entry, looked up, the tested form may be a part): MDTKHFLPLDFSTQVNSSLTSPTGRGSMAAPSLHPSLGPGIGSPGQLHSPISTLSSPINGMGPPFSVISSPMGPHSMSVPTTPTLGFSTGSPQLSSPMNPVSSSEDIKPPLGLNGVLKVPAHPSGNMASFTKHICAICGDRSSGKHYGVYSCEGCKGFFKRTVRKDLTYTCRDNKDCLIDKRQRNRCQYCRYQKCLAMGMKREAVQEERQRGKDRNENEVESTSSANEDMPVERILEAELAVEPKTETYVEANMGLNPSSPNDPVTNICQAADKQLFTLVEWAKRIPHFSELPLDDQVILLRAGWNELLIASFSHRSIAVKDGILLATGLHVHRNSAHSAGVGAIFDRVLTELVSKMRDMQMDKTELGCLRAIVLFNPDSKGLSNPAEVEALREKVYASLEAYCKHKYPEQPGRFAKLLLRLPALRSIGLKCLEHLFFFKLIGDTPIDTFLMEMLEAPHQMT
Protein-fragment complementation assay, or PCA, is a method for the identification and quantification of protein-protein interactions. In the PCA, the proteins of interest ("bait" and "prey") are each covalently linked to fragments of a third protein (e.g. DHFR, which acts as a "reporter"). Interaction between the bait and the prey proteins brings the fragments of the reporter protein in close proximity to allow them to form a functional reporter protein whose activity can be measured.
As for `COC(=O)NC(=S)Nc1ccccc1NC(=S)NC(=O)OC`, the molecule was classed as inactive.
With `CCNC(=O)NC(=O)C(C#N)=NOC`, the molecule was classed as inactive and the concentration at half-maximal activity (AC50) was 29.6 µM (active).
On to `Cn1c(-c2ccccc2)cc(-c2ccccc2)[n+]1C`, for which the result was inactive.
Same read-out and setting: to `CCCC(=NOCC)C1=C(O)CC(CC(C)SCC)CC1=O` (stereo not given) belongs “inactive”; to `Nc1cnn(-c2ccccc2)c(=O)c1Cl`, “inactive”.
As for `CC(C)Nc1nc(Cl)nc(NC(C)C)n1`, the molecule was called inactive.
Still for that read-out and setting: next, `Cc1c(COC(=O)[C@@H]2[C@H](/C=C(\Cl)C(F)(F)F)C2(C)C)cccc1-c1ccccc1`: “inactive”; `CCC(C)n1c(=O)[nH]c(C)c(Br)c1=O` (stereo not given): “inactive”.
Regarding `N#Cc1c[nH]cc1-c1cccc2c1OC(F)(F)O2`, the call was inactive.
The same measure, in the same setting: next, `CCNP(=S)(OC)O/C(C)=C/C(=O)OC(C)C` (stereo not given): “inactive”.
For the molecule `CCOP(=O)(OCC)Oc1nc(Cl)c(Cl)cc1Cl`, the concentration at half-maximal activity (AC50) was 9.87 µM (active) and the molecule was called inactive.
As to `CCSC(=O)N1CCCCCC1`, the outcome was inactive.
For `CCCCOCN(C(=O)CCl)c1c(CC)cccc1CC`, the molecule was classed as inactive and the AC50 was 76.8 µM (active).
`CCN(CC)C(=O)C(C)Oc1cccc2ccccc12` (stereo not given): the molecule was called inactive.
As to `COc1cc(OC)nc(NC(=O)NS(=O)(=O)c2ncccc2OCC(F)(F)F)n1`, the call was inactive.
Take `CC(C)N1C(=O)N(c2ccccc2)CSC1=NC(C)(C)C`: the concentration at half-maximal activity (AC50) is 80.8 µM (active) and the molecule was called inactive.
As for `Cc1cnc(C2=NC(C)(C(C)C)C(=O)N2)c(C(=O)O)c1` (stereo not given), the outcome was inactive.
On to `CC1(C)CON(Cc2ccccc2Cl)C1=O`, for which the result was inactive.
On to `CCN(CC)c1nc(C)cc(OP(=S)(OC)OC)n1`, for which the call was inactive.
On the same count and under the same terms, to `C=CCOC(=O)C(C)(C)OC(=O)c1cc(-n2c(=O)cc(C(F)(F)F)n(C)c2=O)ccc1Cl` belongs “inactive”; to `COP(=S)(OC)Oc1ccc([N+](=O)[O-])c(C)c1`, “inactive”; to `CCCN(CC)CC1COC2(CCC(C(C)(C)C)CC2)O1` (stereo not given), “inactive”.
The same measure, in the same setting: to `O=P(O)(O)CCCl` belongs “inactive”; to `COC(=O)c1c(C(F)F)nc(C(F)(F)F)c(C2=NCCS2)c1CC(C)C`, “inactive”; to `O=C(Nc1ccccc1-c1ccc(Cl)cc1)c1cccnc1Cl`, “inactive”.
Same read-out and setting: to `CC1(C)CCC(=Cc2ccc(Cl)cc2)C1(O)Cn1cncn1` (stereo not given) belongs “inactive”.
With `CN/C(=N\[N+](=O)[O-])NCc1cnc(Cl)s1`, the outcome was inactive.
As to `CC(C)Oc1cccc(NC(=O)c2ccccc2C(F)(F)F)c1`, the call was inactive.
Same read-out and setting: to `COP(=O)(OC)O/C(C)=C/C(=O)N(C)C` belongs “inactive”; to `O=C(O)c1c(Cl)ccc2cc(Cl)cnc12`, “inactive”.
Consider `N#Cc1c(Cl)cccc1Cl`, for which the call was inactive.
`Clc1cccc(C(Cl)(Cl)Cl)n1`: the call was inactive.
Take `CC(C)C1(C)N=C(c2ncccc2C(=O)O)NC1=O` (stereo not given): the call was inactive.
In the case of `CNC(=O)N(C)c1nnc(C(C)(C)C)s1`, the call was inactive.
On to `Cc1ccc(N=CN(C)C=Nc2ccc(C)cc2C)c(C)c1`, for which the AC50 is 80.8 µM (active) and 31.9 µM (active).
The same measure, in the same setting: next, `CCOc1cc(C(C)(C)C)ccc1C1COC(c2c(F)cccc2F)=N1` (stereo not given): 18.5 µM (active) and 20.6 µM (active).

The term AC50 denotes the midpoint of the concentration-response curve, whichever way the signal moves.
